According to paper PMC7862700, “An all-to-all approach to the identification of sequence-specific readers for epigenetic DNA modifications on cytosine”:

Experiments:
Assay in all cases: DAPPL (digital affinity profiling via proximity ligation, sequencing); 10 mM Tris-HCl pH 7.5, 50 mM NaCl, 1 mM DTT, 4% glycerol, room temperature, 30 min; GST-TFs on glutathione beads, 16-mer random dsDNA library, 0.1% formaldehyde crosslink after washing; high values mean tight binding
FLI1 = target: T1, FLI1 (Homo sapiens, UniProt Q01543 1-452); conditions: protein: recombinant; tags: N-terminal GST; dsDNA, one strand shown
T1 sequence: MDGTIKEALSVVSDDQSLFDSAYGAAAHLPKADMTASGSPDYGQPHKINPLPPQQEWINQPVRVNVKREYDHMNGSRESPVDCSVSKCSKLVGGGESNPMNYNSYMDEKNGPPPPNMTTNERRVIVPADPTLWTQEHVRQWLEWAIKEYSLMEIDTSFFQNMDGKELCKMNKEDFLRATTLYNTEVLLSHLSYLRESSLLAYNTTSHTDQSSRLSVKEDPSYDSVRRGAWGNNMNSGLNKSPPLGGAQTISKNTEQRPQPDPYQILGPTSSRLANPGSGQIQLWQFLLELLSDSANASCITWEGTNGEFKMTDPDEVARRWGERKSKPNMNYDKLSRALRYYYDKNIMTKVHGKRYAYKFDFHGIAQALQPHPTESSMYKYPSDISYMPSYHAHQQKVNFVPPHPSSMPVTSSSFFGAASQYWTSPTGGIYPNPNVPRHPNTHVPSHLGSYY
Procedure, shortened: (§1)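 GST fusions of human transcription factors were expressed in yeast and captured with glutathione beads. Once given DNA barcodes and pooled alongside a tag-only sample, they were incubated for 30 min at room temperature with 200 nmole of a random double-stranded 16-mer DNA library in Tris/NaCl/DTT/glycerol buffer, then washed, crosslinked (0.1% formaldehyde), proximity-ligated, PCR-amplified and sequenced on an Illumina NextSeq500. The binding signal of each hexamer is its read frequency for a factor divided by its frequency for the tag-only sample.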

ELK1 = target: T2, ELK1 (Homo sapiens, UniProt P19419 1-428); conditions: protein: recombinant; tags: N-terminal GST; dsDNA, one strand shown
T2 sequence: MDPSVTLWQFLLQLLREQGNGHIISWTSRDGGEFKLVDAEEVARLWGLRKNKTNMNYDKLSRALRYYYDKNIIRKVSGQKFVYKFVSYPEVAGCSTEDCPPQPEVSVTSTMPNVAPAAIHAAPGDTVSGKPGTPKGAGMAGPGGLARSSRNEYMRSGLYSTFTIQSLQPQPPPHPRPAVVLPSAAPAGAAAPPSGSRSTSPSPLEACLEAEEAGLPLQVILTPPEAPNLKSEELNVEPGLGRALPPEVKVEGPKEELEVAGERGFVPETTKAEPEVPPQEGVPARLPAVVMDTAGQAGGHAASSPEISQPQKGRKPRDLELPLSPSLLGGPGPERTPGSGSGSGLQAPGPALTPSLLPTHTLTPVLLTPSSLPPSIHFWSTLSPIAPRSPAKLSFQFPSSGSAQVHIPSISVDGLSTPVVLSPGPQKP
Procedure, shortened: as §1

GABPA = target: T3, GABPA (Homo sapiens, UniProt Q06546 1-454); conditions: protein: recombinant; tags: N-terminal GST; dsDNA, one strand shown
T3 sequence: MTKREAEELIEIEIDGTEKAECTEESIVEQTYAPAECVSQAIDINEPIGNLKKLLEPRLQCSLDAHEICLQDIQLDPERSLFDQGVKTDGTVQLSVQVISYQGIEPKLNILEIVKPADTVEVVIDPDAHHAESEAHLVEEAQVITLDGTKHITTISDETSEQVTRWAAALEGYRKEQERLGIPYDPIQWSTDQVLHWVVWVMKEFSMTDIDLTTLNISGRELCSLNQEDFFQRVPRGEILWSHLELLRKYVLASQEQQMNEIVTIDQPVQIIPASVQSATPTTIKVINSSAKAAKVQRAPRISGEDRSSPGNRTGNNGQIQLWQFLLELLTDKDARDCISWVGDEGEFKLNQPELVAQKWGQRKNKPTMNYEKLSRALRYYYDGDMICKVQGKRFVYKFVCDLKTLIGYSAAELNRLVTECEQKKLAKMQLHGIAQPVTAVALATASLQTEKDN
Procedure, shortened: as §1

ERG = target: T4, ERG (Homo sapiens, UniProt P11308 1-479); conditions: protein: recombinant; tags: N-terminal GST; dsDNA, one strand shown
T4 sequence: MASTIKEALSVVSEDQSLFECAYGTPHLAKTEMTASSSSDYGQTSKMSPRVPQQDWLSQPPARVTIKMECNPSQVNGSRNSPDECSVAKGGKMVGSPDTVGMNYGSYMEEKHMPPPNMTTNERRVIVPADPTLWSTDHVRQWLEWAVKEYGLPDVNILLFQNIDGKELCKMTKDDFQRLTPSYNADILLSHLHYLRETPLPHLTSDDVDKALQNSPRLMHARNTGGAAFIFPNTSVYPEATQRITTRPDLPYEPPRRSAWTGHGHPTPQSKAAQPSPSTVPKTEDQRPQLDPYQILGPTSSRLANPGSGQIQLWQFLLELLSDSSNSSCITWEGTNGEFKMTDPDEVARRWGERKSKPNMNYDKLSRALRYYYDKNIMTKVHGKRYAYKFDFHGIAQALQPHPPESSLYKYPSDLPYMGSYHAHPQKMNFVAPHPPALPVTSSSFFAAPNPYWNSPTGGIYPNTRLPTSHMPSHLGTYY
Procedure, shortened: as §1

ELF1 = ELF1 (Homo sapiens, UniProt P32519 1-619); conditions: protein: recombinant; tags: N-terminal GST; dsDNA, one strand shown
ELF1, sequence (P32519 whole entry): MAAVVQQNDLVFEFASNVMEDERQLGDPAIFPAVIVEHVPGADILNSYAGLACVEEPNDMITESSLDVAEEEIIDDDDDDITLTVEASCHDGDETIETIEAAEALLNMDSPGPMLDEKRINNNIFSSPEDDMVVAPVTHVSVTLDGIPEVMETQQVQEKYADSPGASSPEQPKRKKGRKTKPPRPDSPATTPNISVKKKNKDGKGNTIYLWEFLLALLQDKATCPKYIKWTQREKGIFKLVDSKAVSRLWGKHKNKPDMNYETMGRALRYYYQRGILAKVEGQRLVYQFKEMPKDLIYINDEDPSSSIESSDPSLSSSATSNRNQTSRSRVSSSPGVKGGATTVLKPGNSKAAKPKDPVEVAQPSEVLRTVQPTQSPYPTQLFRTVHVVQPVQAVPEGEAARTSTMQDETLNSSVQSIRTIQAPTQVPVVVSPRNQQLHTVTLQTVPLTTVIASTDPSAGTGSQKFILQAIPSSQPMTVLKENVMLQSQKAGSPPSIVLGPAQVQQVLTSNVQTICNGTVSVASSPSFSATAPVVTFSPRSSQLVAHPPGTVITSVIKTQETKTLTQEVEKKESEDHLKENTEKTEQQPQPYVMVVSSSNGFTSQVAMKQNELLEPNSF
Procedure, shortened: as §1

EHF = target: T5, EHF (Homo sapiens, UniProt Q9NZC4 1-300); conditions: protein: recombinant; tags: N-terminal GST; dsDNA, one strand shown
T5 sequence: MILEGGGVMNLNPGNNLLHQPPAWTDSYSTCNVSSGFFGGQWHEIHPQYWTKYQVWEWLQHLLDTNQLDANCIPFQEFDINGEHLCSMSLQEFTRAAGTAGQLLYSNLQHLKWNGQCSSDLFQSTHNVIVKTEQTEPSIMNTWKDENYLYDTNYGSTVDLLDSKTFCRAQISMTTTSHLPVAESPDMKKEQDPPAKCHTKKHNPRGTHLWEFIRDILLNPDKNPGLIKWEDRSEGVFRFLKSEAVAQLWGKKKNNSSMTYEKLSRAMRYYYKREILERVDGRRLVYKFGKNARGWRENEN
Procedure, shortened: as §1

SPI1 = SPI1 (Homo sapiens, UniProt P17947 1-270); conditions: protein: recombinant; tags: N-terminal GST; dsDNA, one strand shown
Procedure, shortened: as §1

SPIB = SPIB (Homo sapiens, UniProt Q01892 1-262); conditions: protein: recombinant; tags: N-terminal GST; dsDNA, one strand shown
SPIB, sequence (Q01892 whole entry): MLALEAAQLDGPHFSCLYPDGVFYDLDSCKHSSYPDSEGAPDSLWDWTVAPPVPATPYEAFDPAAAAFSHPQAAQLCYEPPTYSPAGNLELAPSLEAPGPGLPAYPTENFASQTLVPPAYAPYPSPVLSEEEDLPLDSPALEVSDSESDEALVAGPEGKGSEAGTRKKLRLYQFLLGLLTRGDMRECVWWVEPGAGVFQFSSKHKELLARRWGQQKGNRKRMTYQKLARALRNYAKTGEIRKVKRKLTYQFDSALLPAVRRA
Procedure, shortened: as §1

ELK3 = target: T6, ELK3 (Homo sapiens, UniProt P41970 1-407); conditions: protein: recombinant; tags: N-terminal GST; dsDNA, one strand shown
T6 sequence: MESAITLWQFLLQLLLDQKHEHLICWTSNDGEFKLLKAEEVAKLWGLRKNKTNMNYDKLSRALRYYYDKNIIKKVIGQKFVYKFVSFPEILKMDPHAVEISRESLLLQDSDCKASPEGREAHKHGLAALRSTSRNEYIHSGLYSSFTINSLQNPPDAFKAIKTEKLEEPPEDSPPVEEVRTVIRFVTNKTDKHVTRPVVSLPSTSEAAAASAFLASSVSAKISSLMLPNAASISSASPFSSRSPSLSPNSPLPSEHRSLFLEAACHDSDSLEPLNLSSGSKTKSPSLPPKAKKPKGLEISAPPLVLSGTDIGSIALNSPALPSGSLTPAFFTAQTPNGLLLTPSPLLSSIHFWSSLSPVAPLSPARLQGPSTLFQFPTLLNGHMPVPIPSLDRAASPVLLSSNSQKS
Procedure, shortened: as §1

FEV = target: T7, FEV (Homo sapiens, UniProt Q99581 1-238); conditions: protein: recombinant; tags: N-terminal GST; dsDNA, one strand shown
T7 sequence: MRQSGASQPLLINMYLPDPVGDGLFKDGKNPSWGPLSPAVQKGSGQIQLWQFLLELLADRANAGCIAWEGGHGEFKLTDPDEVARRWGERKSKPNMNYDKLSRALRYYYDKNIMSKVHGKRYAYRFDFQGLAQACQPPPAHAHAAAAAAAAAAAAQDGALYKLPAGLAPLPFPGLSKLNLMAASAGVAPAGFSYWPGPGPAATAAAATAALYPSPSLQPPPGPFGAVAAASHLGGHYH
Procedure, shortened: as §1

ETV5 = ETV5 (Homo sapiens, UniProt P41161 1-510); conditions: protein: recombinant; tags: N-terminal GST; dsDNA, one strand shown
ETV5, sequence (P41161 whole entry): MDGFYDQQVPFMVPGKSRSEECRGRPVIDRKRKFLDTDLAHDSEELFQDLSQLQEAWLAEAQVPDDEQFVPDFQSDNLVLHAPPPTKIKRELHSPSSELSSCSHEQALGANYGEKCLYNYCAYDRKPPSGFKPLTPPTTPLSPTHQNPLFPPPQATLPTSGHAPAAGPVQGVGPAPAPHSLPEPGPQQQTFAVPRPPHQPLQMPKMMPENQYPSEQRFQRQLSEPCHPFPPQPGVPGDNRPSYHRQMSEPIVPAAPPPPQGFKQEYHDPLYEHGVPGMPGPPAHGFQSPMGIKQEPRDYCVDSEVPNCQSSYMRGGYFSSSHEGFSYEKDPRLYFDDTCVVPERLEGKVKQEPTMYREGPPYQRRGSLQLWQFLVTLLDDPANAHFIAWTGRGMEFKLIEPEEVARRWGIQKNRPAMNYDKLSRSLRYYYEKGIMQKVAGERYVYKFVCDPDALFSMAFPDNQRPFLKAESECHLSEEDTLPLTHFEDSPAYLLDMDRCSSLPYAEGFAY
Procedure, shortened: as §1

HSF1 = HSF1 (Homo sapiens, UniProt Q00613 1-529); conditions: protein: recombinant; tags: N-terminal GST; chain copies: 3; dsDNA, one strand shown
HSF1, sequence (Q00613 whole entry): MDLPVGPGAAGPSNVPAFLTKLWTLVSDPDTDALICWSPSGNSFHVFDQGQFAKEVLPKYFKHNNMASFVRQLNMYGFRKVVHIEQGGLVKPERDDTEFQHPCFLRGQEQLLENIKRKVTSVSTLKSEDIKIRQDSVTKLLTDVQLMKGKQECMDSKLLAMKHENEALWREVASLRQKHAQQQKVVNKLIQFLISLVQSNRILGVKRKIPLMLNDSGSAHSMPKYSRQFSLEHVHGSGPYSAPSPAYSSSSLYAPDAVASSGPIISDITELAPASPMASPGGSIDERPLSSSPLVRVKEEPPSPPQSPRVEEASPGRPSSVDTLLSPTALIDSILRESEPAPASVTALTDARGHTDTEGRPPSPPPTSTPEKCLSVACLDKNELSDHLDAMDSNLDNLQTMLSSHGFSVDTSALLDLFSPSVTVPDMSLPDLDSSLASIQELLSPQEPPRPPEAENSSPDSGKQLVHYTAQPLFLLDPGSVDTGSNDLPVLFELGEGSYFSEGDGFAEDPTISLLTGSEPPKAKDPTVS
Procedure, shortened: as §1

SPIC = target: T8, SPIC (Homo sapiens, UniProt Q8N5J4 1-248); conditions: protein: recombinant; tags: N-terminal GST; dsDNA, one strand shown
T8 sequence: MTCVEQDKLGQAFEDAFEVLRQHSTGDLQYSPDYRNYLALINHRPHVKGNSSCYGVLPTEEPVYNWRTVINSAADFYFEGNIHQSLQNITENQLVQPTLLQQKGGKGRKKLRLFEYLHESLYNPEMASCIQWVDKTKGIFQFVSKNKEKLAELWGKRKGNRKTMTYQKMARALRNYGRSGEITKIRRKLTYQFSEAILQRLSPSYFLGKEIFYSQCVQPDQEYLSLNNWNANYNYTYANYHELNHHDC
Procedure, shortened: as §1

ELF4 = ELF4 (Homo sapiens, UniProt Q99607 1-663); conditions: protein: recombinant; tags: N-terminal GST; dsDNA, one strand shown
ELF4, sequence (Q99607 whole entry): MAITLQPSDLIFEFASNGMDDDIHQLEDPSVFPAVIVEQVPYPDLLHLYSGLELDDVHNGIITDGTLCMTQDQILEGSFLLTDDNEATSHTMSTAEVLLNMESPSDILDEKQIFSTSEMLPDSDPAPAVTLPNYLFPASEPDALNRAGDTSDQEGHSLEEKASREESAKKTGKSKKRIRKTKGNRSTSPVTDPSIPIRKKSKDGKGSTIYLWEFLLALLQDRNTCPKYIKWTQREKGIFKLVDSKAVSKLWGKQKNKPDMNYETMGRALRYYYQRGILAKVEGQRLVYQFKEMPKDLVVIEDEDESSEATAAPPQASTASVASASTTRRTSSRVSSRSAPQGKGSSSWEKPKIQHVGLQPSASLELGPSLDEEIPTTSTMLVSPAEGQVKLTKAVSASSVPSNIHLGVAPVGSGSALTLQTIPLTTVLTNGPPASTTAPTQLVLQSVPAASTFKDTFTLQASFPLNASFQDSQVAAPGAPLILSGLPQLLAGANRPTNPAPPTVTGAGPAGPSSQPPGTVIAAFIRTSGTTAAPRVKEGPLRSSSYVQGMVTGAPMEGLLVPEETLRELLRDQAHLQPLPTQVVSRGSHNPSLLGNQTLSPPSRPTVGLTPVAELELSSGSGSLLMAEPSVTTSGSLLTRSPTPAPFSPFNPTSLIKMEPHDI
Procedure, shortened: as §1

ELK4 = target: T9, ELK4 (Homo sapiens, UniProt P28324-2 1-405); conditions: protein: recombinant; tags: N-terminal GST; dsDNA, one strand shown
T9 sequence: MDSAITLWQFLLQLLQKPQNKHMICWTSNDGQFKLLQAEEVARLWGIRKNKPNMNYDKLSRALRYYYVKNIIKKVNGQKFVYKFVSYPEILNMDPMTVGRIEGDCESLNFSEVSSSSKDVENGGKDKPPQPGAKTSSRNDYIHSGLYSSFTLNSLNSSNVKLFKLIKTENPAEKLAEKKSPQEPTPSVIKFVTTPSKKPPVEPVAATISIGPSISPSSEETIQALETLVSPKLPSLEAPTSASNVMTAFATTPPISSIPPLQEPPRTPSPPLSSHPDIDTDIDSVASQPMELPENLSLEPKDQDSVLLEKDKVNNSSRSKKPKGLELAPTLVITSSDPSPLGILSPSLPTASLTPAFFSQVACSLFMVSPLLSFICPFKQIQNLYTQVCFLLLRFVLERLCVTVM
Procedure, shortened: as §1

ETV2 = target: T10, ETV2 (Homo sapiens, UniProt O00321 1-342); conditions: protein: recombinant; tags: N-terminal GST; dsDNA, one strand shown
T10 sequence: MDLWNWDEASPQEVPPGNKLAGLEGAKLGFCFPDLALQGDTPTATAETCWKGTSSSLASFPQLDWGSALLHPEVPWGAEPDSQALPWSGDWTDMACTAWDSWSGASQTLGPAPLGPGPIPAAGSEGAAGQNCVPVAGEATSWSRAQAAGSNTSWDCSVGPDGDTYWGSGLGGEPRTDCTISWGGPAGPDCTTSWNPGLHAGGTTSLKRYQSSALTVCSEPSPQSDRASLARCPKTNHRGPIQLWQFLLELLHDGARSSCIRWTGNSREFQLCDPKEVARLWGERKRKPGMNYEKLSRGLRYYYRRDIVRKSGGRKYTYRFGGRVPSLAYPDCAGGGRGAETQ
Procedure, shortened: as §1

ELF3 = target: T11, ELF3 (Homo sapiens, UniProt P78545 1-371); conditions: protein: recombinant; tags: N-terminal GST; dsDNA, one strand shown
T11 sequence: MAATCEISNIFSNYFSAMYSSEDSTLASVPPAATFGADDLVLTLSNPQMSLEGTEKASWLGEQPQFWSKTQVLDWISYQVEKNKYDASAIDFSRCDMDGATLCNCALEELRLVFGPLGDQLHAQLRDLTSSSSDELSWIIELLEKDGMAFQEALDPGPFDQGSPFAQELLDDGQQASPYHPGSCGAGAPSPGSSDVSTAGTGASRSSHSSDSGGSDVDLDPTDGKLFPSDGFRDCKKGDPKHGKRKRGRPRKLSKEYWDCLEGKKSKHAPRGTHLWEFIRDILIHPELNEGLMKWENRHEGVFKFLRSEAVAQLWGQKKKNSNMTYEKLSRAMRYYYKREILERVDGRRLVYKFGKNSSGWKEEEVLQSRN
Procedure, shortened: as §1

CRX = CRX (Homo sapiens, UniProt O43186 1-299); conditions: protein: recombinant; tags: N-terminal GST; dsDNA, one strand shown
CRX, sequence (O43186 whole entry): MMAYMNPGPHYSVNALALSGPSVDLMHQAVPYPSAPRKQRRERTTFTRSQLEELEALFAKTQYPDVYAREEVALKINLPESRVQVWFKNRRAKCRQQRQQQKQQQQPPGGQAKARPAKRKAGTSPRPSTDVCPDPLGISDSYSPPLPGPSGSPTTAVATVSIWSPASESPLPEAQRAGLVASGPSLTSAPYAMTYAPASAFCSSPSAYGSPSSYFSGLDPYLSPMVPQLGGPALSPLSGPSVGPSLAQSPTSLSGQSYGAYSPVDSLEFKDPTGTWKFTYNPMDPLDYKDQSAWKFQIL
Procedure, shortened: as §1

ETV1 = ETV1 (Homo sapiens, UniProt P50549 1-477); conditions: protein: recombinant; tags: N-terminal GST; dsDNA, one strand shown
ETV1, sequence (P50549 whole entry): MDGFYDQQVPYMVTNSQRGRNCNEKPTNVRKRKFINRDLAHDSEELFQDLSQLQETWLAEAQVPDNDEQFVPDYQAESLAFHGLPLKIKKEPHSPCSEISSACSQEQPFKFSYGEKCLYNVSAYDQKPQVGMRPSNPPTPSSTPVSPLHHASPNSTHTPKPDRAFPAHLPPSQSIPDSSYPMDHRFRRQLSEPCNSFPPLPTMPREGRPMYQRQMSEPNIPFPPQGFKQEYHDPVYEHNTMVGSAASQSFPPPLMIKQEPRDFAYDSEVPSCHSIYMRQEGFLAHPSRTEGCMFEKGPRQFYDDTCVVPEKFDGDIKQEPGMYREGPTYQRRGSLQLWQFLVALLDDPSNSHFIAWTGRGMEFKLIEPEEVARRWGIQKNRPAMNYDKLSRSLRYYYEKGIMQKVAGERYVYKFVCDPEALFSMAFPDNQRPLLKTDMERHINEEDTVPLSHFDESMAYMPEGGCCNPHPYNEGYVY
Procedure, shortened: as §1

TATACC
binding signal (FLI1): 1.29 fold enrichment (6-mer frequency, TF over GST control)
binding signal (ELK1): 1.31 fold enrichment (6-mer frequency, TF over GST control)
binding signal (GABPA): 1.18 fold enrichment (6-mer frequency, TF over GST control)
binding signal (ERG): 1.2 fold enrichment (6-mer frequency, TF over GST control)
binding signal (ELF1): 1.18 fold enrichment (6-mer frequency, TF over GST control)
binding signal (EHF): 1.21 fold enrichment (6-mer frequency, TF over GST control)
binding signal (SPI1): 1.05 fold enrichment (6-mer frequency, TF over GST control)
binding signal (SPIB): 1.27 fold enrichment (6-mer frequency, TF over GST control)
binding signal (ELK3): 1.16 fold enrichment (6-mer frequency, TF over GST control)
binding signal (FEV): 1.23 fold enrichment (6-mer frequency, TF over GST control)
binding signal (ETV5): 1.09 fold enrichment (6-mer frequency, TF over GST control)
binding signal (HSF1): 1.1 fold enrichment (6-mer frequency, TF over GST control)
binding signal (SPIC): 1.14 fold enrichment (6-mer frequency, TF over GST control)
binding signal (ELF4): 1.21 fold enrichment (6-mer frequency, TF over GST control)
binding signal (ELK4): 1.22 fold enrichment (6-mer frequency, TF over GST control)
binding signal (ETV2): 1.15 fold enrichment (6-mer frequency, TF over GST control)
binding signal (ELF3): 1.12 fold enrichment (6-mer frequency, TF over GST control)
binding signal (CRX): 1.26 fold enrichment (6-mer frequency, TF over GST control)
binding signal (ETV1): 1.31 fold enrichment (6-mer frequency, TF over GST control)
